Calls of active or inactive are those of the source. How the calls were made is not given here.

In this test the target is Pantothenate synthetase (Mycobacterium tuberculosis (strain ATCC 25618 / H37Rv)) (UniProt P9WIL5). The experiment in a line: Coupled enzyme confirmation of inhibitors against recombinant Mtb PanC (AID 375).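 Further: 0% = full reaction with vehicle and 100% = no enzyme background.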 The following applies: coupled enzyme assay; at 10 µM, stronger effect = higher value.
Pantothenate synthetase (Mycobacterium tuberculosis (strain ATCC 25618 / H37Rv)), sequence (P9WIL5 whole entry, looked up): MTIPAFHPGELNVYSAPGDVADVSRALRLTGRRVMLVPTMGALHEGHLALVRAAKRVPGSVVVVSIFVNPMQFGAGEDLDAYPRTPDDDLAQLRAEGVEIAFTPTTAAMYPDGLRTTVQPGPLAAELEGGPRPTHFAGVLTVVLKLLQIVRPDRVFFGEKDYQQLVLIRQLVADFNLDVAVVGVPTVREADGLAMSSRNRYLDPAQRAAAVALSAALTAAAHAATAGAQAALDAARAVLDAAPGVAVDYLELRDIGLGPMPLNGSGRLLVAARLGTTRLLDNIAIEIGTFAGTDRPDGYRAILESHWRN
By inhibition is commonly meant the percentage by which the read-out fell short of the control. In the case of `OC[C@H]1O[C@@H](n2cnc3c(NC4CCCC4)ncnc32)[C@H](O)[C@@H]1O`, the inhibition was 1% (inactive).

On to `CC(C)CC1NC(=O)N(CC(=O)N2CCN(S(=O)(=O)c3ccc(Cl)cc3)CC2)C1=O` (configuration not stated), for which the inhibition is 0% (inactive).

As for `Cc1nc2c(-c3ccccc3)c(C)nn2c(C)c1CCC(=O)NCc1ccco1`, the inhibition was 2% (inactive).

With `CCn1cc(C(=O)O)c(=O)c2cnc(N3CCNCC3)nc21`, the inhibition was 1% (inactive).

In the case of `Cc1cc(C)nc(N2CCCC(C(=O)Nc3nc4ccc(S(C)(=O)=O)cc4s3)C2)n1` (configuration not stated), the inhibition is 4% (inactive).

Turning to `COCCn1cc(C(=O)NCCCN2CCC(C)CC2)c2c3ccccc3n(C)c2c1=O`, the inhibition is 2% (inactive).

For `CN(C)CCCN1c2ccccc2CCc2ccccc21`, the inhibition is 2% (inactive).

For `CCOC(=O)N1CCN(S(=O)(=O)c2ccc(Br)s2)CC1`, the inhibition is 11% (inactive).

Turning to `COCCCNC(=O)CSc1ccc(Cl)cc1`, the inhibition is 0% (inactive).

For the compound `O=C(O)CC(C(=O)Nc1cccc(C(F)(F)F)c1)C1CCCO1` (configuration not stated), the inhibition was 1% (inactive).

With `Cc1cnc(C(=O)OCC(=O)Nc2ccc(Cl)cc2Cl)cn1`, the inhibition was 8% (inactive).

On to `COC(=O)c1cc(Br)c(=O)n(-c2ccc(OC)cc2)c1`, for which the inhibition is 0% (inactive).

Regarding `CCCCOc1ccc(C(=O)Nn2cnnc2)cc1`, the inhibition is 1% (inactive).

Regarding `Cc1cc(NS(=O)(=O)c2ccc(NC(=O)COc3ccccc3C(C)C)cc2)no1`, the inhibition is 0% (inactive).

Regarding `CSc1nc(N2CCOCC2)c2ccccc2n1`, the inhibition is 0% (inactive).

For the compound `CCOC(=O)Cn1nc(-c2ccc(C)cc2)ccc1=O`, the inhibition was 0% (inactive).

With `CC1=C/C(=C/N(C)c2ccccc2)C(=O)S1`, the inhibition is 1% (inactive).

The record behind these values is PubChem BioAssay.
